Measured values from PubChem BioAssay AID463173 (ICCB-Longwood Screening Facility, Harvard Medical School, 2010).
In all, about 52,000 compounds went through this assay and about 4,300 (8.3%) were called active. This is one part of a sample in which actives are shown more often than they occur. Cut-off read from the data, not from the text of the source: active = survival mostly below about 52% (no sharp cut-off); inactive = mostly above about 56%.

Tested on: DeltatarO mutant
Assay: S. aureus survival, RN4220 and DeltatarO strains – OD600, teichoic acid synthesis inhibitors, primary screen (AID 463173)
Conditions: S. aureus RN4220 wild type/DeltatarO growth, OD600, 18 h, stronger effect = lower value, screened at 18.75 µg/mL (by protocol)

Structure (SMILES) | survival
Cc1ccc(-c2noc(-c3ccc(N4CCN(C)CC4)c([N+](=O)[O-])c3)n2)cc1 | 85% (inactive)
Cc1ccc2c(c1)c1c(c(=O)n(Cc3ccccc3)c(=O)n1CC(=O)Nc1ccccc1C)n2C | 99% (inactive)
Cc1ccc(-c2cn3c(n2)sc2cc(C(=O)NCCC4=CCCCC4)ccc23)cc1 | 56% (inactive)
COc1ccccc1Nc1nc(Nc2cccc(C(F)(F)F)c2)nc(N2CCOCC2)n1 | 73% (inactive)
Cc1ccc(NC(=O)Nc2nc3c(s2)CCCCCC3)cc1C | 69% (inactive)
Cc1cc(NCCN(C)C)n2nc(C)c(-c3ccccc3)c2n1 | 93% (inactive)
COc1ccc2c(CNCc3ccc(C)o3)c(C(=O)O)n(Cc3ccccc3C)c2c1 | 96% (inactive)
O=C(CSc1nnc(-c2cccs2)o1)Nc1cccc(C(F)(F)F)c1 | 47% (active)
CCC(=O)Nc1ccc(C)cc1-c1nc2ccccc2n(CC(=O)c2ccc(C)cc2)c1=O | 68% (inactive)
CCOC(=O)c1cnc2c(Cl)cc(Cl)cc2c1Nc1ccccc1OC | 57% (inactive)
COc1ccc(OC)c(NS(=O)(=O)c2ccc3c(c2)C(C)(C)C(=O)N3C)c1 | 48% (active)
Cc1ccc(NC(=O)c2oc3ccc(S(=O)(=O)N4CCCCCC4)cc3c2C)cc1Cl | 86% (inactive)
COc1ccc(C(=O)CN2CCN(S(=O)(=O)c3ccc(C(C)C)cc3)CC2)cc1 | 81% (inactive)
CCc1ccccc1N1C(=O)N(CC(=O)c2ccc(Cl)cc2)c2ccccc2S1(=O)=O | 82% (inactive)
O=C(NCc1ccc(Cl)cc1)c1cc2c(s1)-c1ccccc1SC2 | 58% (inactive)
COc1ccc(-c2cc(OC(=O)c3cccc(Cl)c3)c3c(C)oc(C)c3c(=O)c2)cc1 | 132% (inactive)
Cc1ccc(NC(=O)N(Cc2c[nH]c3ccccc23)C2CCCCCC2)cc1C | 56% (inactive)
Cc1cccc(C(=O)Nc2nnc(S(=O)(=O)N(C)Cc3ccco3)s2)c1 | 25% (active)
CC(=O)N1CCc2cc(Br)cc(S(=O)(=O)NCCc3ccc(Cl)cc3)c21 | 45% (active)
Cc1ccc(C)c(CN2C(=O)c3ccccc3S(=O)(=O)c3ccc(C(=O)N4CCN(Cc5ccccc5)CC4)cc32)c1 | 59% (inactive)
CCOC(=O)c1ccccc1NC(=O)N1CCOc2ccc(Cl)cc21 | 99% (inactive)
C=Cn1c(=N)n(C)c2ccccc21 | 70% (inactive)
CCOC(=O)COc1ccc(F)cc1C(=O)c1ccn2nc(-c3ccc(C)cc3)cc2n1 | 80% (inactive)

Structure (SMILES) | survival
COc1c(Cl)cc(Cl)cc1C(=O)Nc1cccc2cccnc12 | 143% (inactive)
CCN(CC)CCCNC(=O)Cn1nc(N2CCN(c3ccccc3OC)CC2)ccc1=O | 75% (inactive)
CSc1cccc(-n2nnc(-c3nsc(NC(=O)c4cccs4)n3)c2C)c1 | 73% (inactive)
O=C(CCCCCn1c(=O)[nH]c2ccsc2c1=O)NCc1ccccc1 | 89% (inactive)
CC(C)Cn1c(-c2cccc(Br)c2)nc2ccccc21 | 21% (active)
Cc1c2cnn(-c3ccccc3)c(=O)c2c(C)n1CCCC(=O)Nc1ccc(F)cc1F | 72% (inactive)
COCCCNC(=O)CSc1nc2ccccc2c(=O)n1Cc1ccco1 | 83% (inactive)
Cc1sc2ncn(CC(=O)N(C)c3ccc(Br)cc3)c(=O)c2c1S(=O)(=O)N1CCC(C)CC1 | 70% (inactive)
Cc1cc(C)n(-c2nc3ccccc3nc2Nc2ccc(Cl)c(Cl)c2)n1 | 0% (active)
CCn1c(=O)cc(SCC(=O)NCCc2ccc(Cl)cc2)c2ccccc21 | 76% (inactive)
CCN1C(=O)C2(C(C#N)=C(N)SC(N)=C2C#N)c2ccccc21 | 2% (active)
COc1ccc(-c2noc(-c3ccc(N4CCCCC4C)c([N+](=O)[O-])c3)n2)cc1OC (configuration not stated) | 104% (inactive)
C#CCN1CCOCC1 | 99% (inactive)
COc1ccc(-c2nc3cc(C(C)C)ccc3o2)cc1NC(=O)c1ccc(C)c(Cl)c1 | 21% (active)
Cc1ccc(CCNS(=O)(=O)c2ccc3c(c2)C(C(C)C)C(=O)N3)cc1 (configuration not stated) | 116% (inactive)
CC(C)C(=O)NCC(c1ccc2c(c1)OCO2)N1CCN(c2ccccc2F)CC1 (configuration not stated) | 74% (inactive)
O=C(CN1CCCN(Cc2cccc(F)c2)S1(=O)=O)Nc1ccc2c(c1)OCCO2 | 80% (inactive)
O=C(CNCc1ccco1)Nc1cccc(OC(F)(F)F)c1 | 99% (inactive)
COc1ccccc1NC(=O)c1ccc2c(Cl)c3c(nc2c1)CCCC3 | 15% (active)
O=C(CCCn1c(=O)c2cccn2c2ccccc21)Nc1cccc(Cl)c1 | 41% (active)
Cc1ccc2[nH]cc(C(c3ccccc3)c3ccc(Cl)s3)c2c1 (configuration not stated) | 10% (active)
Cc1ccccc1C(=O)N(Cc1nc(-c2ccc(Cl)cc2)no1)C(C)C | 78% (inactive)
CCOc1ccc(CN2C(=O)c3ccccc3C2C(=O)NCCc2ccc(OC)c(OC)c2)cc1 (configuration not stated) | 88% (inactive)

Structure (SMILES) | survival
CCCCS(=O)(=O)CC(O)CSc1nc(-c2ccc(C)cc2)cc(-c2ccccc2)c1C#N (configuration not stated) | 68% (inactive)
Cc1c(C(=O)NCc2ccc(Cl)cc2)sc2nc3n(c(=O)c12)CCCCC3 | 51% (active)
Cc1oc2ncn(C)c(=O)c2c1C(=O)N1CCN(c2ccc(Cl)cc2)CC1 | 61% (inactive)
CCCN1CC=C2C(C#N)=C(N)C(C#N)(C#N)C(c3ccc(F)cc3F)C2C1 (configuration not stated) | 77% (inactive)
Cc1ccc(NC(=O)CCNS(=O)(=O)c2ccc(Br)s2)cc1 | 50% (active)
Clc1ccc(CNc2cc(-c3ccccc3)nc3nncn23)cc1 | 50% (inactive)
COc1ccc(OC(=O)CSc2nnc(-c3ccc(F)cc3)o2)cc1 | 109% (inactive)
Cc1ccc(N2CCN(c3c(CN4CCCC4)c(=O)oc4ccccc34)CC2)c(C)c1 | 67% (inactive)
c1ccc(CSc2nc3ncccc3[nH]2)cc1 | 93% (inactive)
CC(C(=O)N1CCCC1)N1CCN(c2ccc(F)cc2)CC1 (configuration not stated) | 87% (inactive)
O=C(Cc1ccc(F)cc1)NCCc1csc(-c2cccc(F)c2)n1 | 88% (inactive)
FC(F)(F)c1nnc2c3ccccc3c(Cl)nn12 | 95% (inactive)
Cc1ccc(C(=O)c2cn(CC(=O)Nc3ccc(C)cc3Cl)c3nc(C)ccc3c2=O)cc1 | 99% (inactive)
O=C(NCC(c1cccnc1)N1CCc2ccccc21)c1cccc(C(F)(F)F)c1 (configuration not stated) | 45% (active)
Cc1ccc(-c2cc(C(=O)N3CCCC3)no2)cc1 | 98% (inactive)
CCn1c(=O)cc(SCC(=O)NCc2ccc(OC)cc2OC)c2ccccc21 | 66% (inactive)
CCC(C)NC(=O)C1CCN(S(=O)(=O)c2ccc3c(c2)CCCN3C(C)=O)CC1 (configuration not stated) | 67% (inactive)
CNC(=O)c1ccc(Nc2nnc(-c3ccc(C)c(S(=O)(=O)N4CCCCC4)c3)c3ccccc23)cc1 | 54% (active)
O=C1C2CCCC1C(c1ccc3c(c1)OCO3)NC2c1ccc2c(c1)OCO2 (configuration not stated) | 58% (inactive)
CCOC(=O)c1cc2c(=O)n3ccccc3nc2n(Cc2ccco2)c1=NC(=O)c1ccc(OC)cc1 | 34% (active)
Cc1cccc(N(C)S(=O)(=O)c2nnc(NC(=O)C3CCCCC3)s2)c1 | 72% (inactive)
